Source: PubChem BioAssay
OPRM1-OPRD1 ag – agonists of OPRM1-OPRD1 heterodimerization, primary screen, cell-based, luminescence. Mu-type opioid receptor (Homo sapiens) + Delta-type opioid receptor (Homo sapiens), …. cells. activation, % at 9.3 µM. 340,000 compounds, 0.3% hits; in the data active = activation above about 18%;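 note: 0% = vehicle-treated cells and 100% = reference agonist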
HTR5A inv ctr – HTR5A inverse agonists in luminescence cell assay, primary screen, counter-screen for OPRM1-OPRD1 heterodimer inverse agonist project, full-deck HTS; 5-hydroxytryptamine receptor 5A (Homo sapiens), P47898; HTR5A cell line, inverse agonism; inhibition, % at 9.3 µM; 340,000 compounds, 0.083% hits; AID 504634, 2011; in the data active = inhibition mostly above about 23%, no sharp cut-off; inactive = mostly below about 18%;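 note: 0% = cells with DMSO and 100% = no-cell wells with DMSO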
Target sequence (P47898 whole entry, looked up): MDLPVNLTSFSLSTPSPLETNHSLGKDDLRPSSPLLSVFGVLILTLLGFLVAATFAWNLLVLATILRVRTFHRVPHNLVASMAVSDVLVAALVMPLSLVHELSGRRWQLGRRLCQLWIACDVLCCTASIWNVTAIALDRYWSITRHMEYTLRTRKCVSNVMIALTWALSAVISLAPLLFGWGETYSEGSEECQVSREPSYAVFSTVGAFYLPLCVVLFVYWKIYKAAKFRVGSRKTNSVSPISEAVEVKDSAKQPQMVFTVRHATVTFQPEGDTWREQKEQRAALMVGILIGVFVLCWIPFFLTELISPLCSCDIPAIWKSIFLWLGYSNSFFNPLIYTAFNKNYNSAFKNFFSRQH
HTR5A ag – HTR5A agonists in luminescence cell assay, primary screen, counter-screen for OPRM1-OPRD1 heterodimer agonist project, full-deck HTS; 5-hydroxytryptamine receptor 5A (Homo sapiens), P47898; cell-based; activation, % at 9.3 µM; 340,000 compounds, 0.61% hits; AID 504692, 2011; in the data active = activation mostly above about 9.5%, no sharp cut-off; inactive = mostly below about 7.6%;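 note: 0% = cells with vehicle only and 100% = reference agonist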
MOR-DOR inv ag – inverse agonists of MOR-DOR heterodimerization, primary screen, cell-based, luminescence. AID 504357, 2011. cell-based MOR-DOR heterodimer luminescence, inverse agonism. inhibition, % at 9.3 µM. 340,000 compounds, 0.21% hits; in the data active = inhibition above about 22%, passing the limit was not always enough;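 note: 0% = cells with DMSO and 100% = wells without cells with DMSO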
HGIII-sPLA2 inh – human group III sPLA2 inhibitors, primary screen, biochemical, QFRET, BODIPY PC-A2 liposome substrate; inhibition, % at 12.2 µM; 370,000 compounds, 0.56% hits; QFRET BODIPY PC-A2 liposome hydrolysis, fluorescence; AID 743126, 2013;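 active = inhibition above mean plus 3 SD of compounds lying within the high and low control bounds, cut at about 19% in these data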;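 note: 0% = median of test compound wells and 100% = no enzyme DMSO wells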
HTR2A ag – mouse Htr2a agonists via beta-arrestin recruitment, primary screen, cell-based, luminescence | activation, % at 7.6 µM | 5-hydroxytryptamine receptor 2A (Mus musculus), P35363 | 360,000 compounds, 0.66% hits | CHO-K1 mHTR2A beta-arrestin complementation; percent of 30 µM serotonin response;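 active = activation above a run cutoff, the mean activation of all tested compounds plus 3 SD, cut at about 14% in these data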;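 note: 0% = plate median of compound wells and 100% = 30 µM serotonin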
MOR ag counter – OPRM1 agonists via beta-arrestin recruitment, confirmation, counter-screen for mouse HTR2A agonist project, cell-based, luminescence, single concentration | shares compounds with HTR2A ag | activation, % at 9.3 µM | 2,300 compounds, 5.3% hits | U2OS OPRM1 beta-arrestin PathHunter; DMSO 0%, DAMGO 9.3 µM 100%;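 active = mean activation above the mean of DMSO-only wells plus 3 SD, cut at about 0.5% in these data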
HTR2A ag conf – mouse HTR2A agonists, beta-arrestin recruitment, confirmation, cell-based, luminescence, CHO-K1 PathHunter, triplicate; shares compounds with HTR2A ag; DMSO 0%, 30 µM serotonin 100%; activation, % at 7.6 µM; 2,300 compounds, 19% hits; AID 624381, 2012;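 active = mean activation across triplicates above the hit threshold derived in the original primary screen, cut at about 15% in these data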
The depositor's hits bear a star; nt = not tested or not shown. This is a sample that favours compounds with a hit; in the whole collection about 2.2% have one here.

SMILES	OPRM1-OPRD1 ag	HTR5A inv ctr	HTR5A ag	MOR-DOR inv ag	HGIII-sPLA2 inh	HTR2A ag	MOR ag counter	HTR2A ag conf
CC(=O)CC[C@H]1CC[C@]2(CCCN(Cc3nccn3C)C2)O1	nt	nt	nt	nt	9	nt	nt	nt
CC(C(=O)NCc1ccc(F)cc1)n1ccc2cc(S(=O)(=O)N3CCCC3)ccc21 (stereo not given)	-2	-21	6	9	-9	15*	0	0
O=C(c1ccc(NS(=O)(=O)c2ccccc2)cc1)N1CCCCCC1	0	16	-4	2	-5	17*	0	-2
CC(=O)Nc1ccc(OCC(=O)N2CCC(Cc3ccccc3)CC2)cc1	-2	4	-1	8	-5	-1	nt	nt
CN(C)Cc1c(C(C)(C)O)[nH]c2ccc(C(F)(F)F)cc12	-4	-3	5	18	6	23*	-1	20*
CC1=C[C@]2(C[N+](Cc3ccccc3)=C(N)N2)n2c(=O)n(-c3ccccc3)c(=O)n2C1	nt	nt	nt	nt	0	nt	nt	nt
C=CCN1[C@@H](CC(C)C)COc2cc(F)ccc2S1(=O)=O	nt	nt	nt	nt	7	nt	nt	nt
O=C1CC2c3cc(Br)ccc3CCN2C(=O)CN1Cc1ccccc1 (stereo not given)	nt	nt	nt	nt	9	nt	nt	nt
O=C(c1ccco1)N1CCN(CC2CC3C=CC2C3)CC1 (stereo not given)	-2	8	-3	10	1	21*	-1	76*
O=C(O)CCCC(=O)Nc1nncs1	-3	-29	-3	13	-1	1	nt	nt
C=CCNC(=O)O/N=C/c1csc([N+](=O)[O-])c1	nt	nt	nt	nt	4	17*	0	-2
CCN1CCN(C(=O)c2c(-c3ccccc3)noc2C)CC1	2	-20	-2	-17	10	17*	0	1
O=C(N/N=C/c1sc2ccccc2c1O)c1ccccc1	1	10	-4	-5	nt	-6	nt	nt
CCOC(=O)CC[C@H]1CC[C@]2(CCCN(C(=O)c3ccc4ccccc4n3)C2)O1	nt	nt	nt	nt	-1	nt	nt	nt
O=C(CCc1ccncc1)NC1CCCc2c1cnn2-c1ccc(F)cc1F (stereo not given)	0	-3	1	1	4	16*	0	-1
COc1ccc(-c2nc3ccccn3c2NCc2ccc3c(c2)OCO3)cc1	-1	-40	-3	3	6	-3	nt	nt
CCN(Cc1ccc2c(c1)OCO2)C(=O)/C=C/c1cccc(Br)c1	3	-18	6	-21	-5	-1	nt	nt
CCOC(=O)C1(CC2CC2)CCN(Cc2cc(Cl)c(O)c(OC)c2)CC1	6	-8	0	-29	-3	20*	0	-4
O=C(CC1CCCC1)N[C@H](C(=O)N1CCC[C@H]1C(=O)NC1CCCC1)c1ccccc1	nt	nt	nt	nt	-4	nt	nt	nt
O=C(NCc1ccccc1Cl)C(=O)NCC1OCCN1S(=O)(=O)c1ccc(F)cc1 (stereo not given)	-1	-3	5	7	-9	16*	-1	-5
CC(C)[C@@H]1OC(=O)[C@@H]2CCCN2C(=O)[C@H](C)OC(=O)[C@H](C)[C@@H](C(C)C)NC(=O)[C@@H]2CCCN2C(=O)[C@H]([C@H](C)Cc2ccccc2)NC(=O)[C@@H]2CCCN2C(=O)[C@@H](C(C)C)N(C)C1=O	nt	nt	nt	nt	-7	nt	nt	nt
NC(=O)c1c(NC(=O)C2COc3ccccc3O2)sc2c1CCN(Cc1ccccc1)C2 (stereo not given)	1	-8	3	-6	-7	-2	nt	nt
Nc1ccc(-c2cc(-c3cccc(N)c3)nc(-c3ccccc3)n2)cc1	-1	0	0	3	0	15*	0	11
Cc1ccc(S(=O)(=O)n2ccc(-c3c(-c4ccc(F)cc4)noc3C)n2)cc1	nt	nt	nt	nt	-6	nt	nt	nt
c1ccc(CN2CCN(c3ncccn3)CC2)cc1	-2	-5	-5	11	17	35*	0	98*
SMILES	OPRM1-OPRD1 ag	HTR5A inv ctr	HTR5A ag	MOR-DOR inv ag	HGIII-sPLA2 inh	HTR2A ag	MOR ag counter	HTR2A ag conf
COC(=O)c1cc(-c2cccc3c2sc2ccccc23)c(=O)n2c1CCC2	nt	nt	nt	nt	12	nt	nt	nt
CSc1ccc(/C=C/C(=O)OCC(=O)N2CCN(S(=O)(=O)c3ccc(C)cc3C)CC2)cc1	4	2	1	-17	-2	24*	0	-2
Cc1ccc(-c2cc(-c3nnc(SCC(=O)N4c5ccccc5Sc5ccc(Cl)cc54)n3N)[nH]n2)cc1	nt	nt	nt	nt	1	nt	nt	nt
Cc1ccc(NC(=O)c2cccc(NC(=O)CCC(=O)O)c2)cc1C	-1	9	-3	6	1	0	nt	nt
C[C@@H](NC(=O)Cn1cnc2c(OCc3ccccc3)ncnc21)c1cccc2ccccc12	nt	nt	nt	nt	-23	16*	nt	-1
CCCCN1C(=O)N2Cc3ccc(C)cc3C2CS1(=O)=O (stereo not given)	nt	nt	nt	nt	3	nt	nt	nt
O=C(O)C1CSC(c2ccc3c(c2)OCO3)N1 (stereo not given)	-3	-26	4	17	-8	16*	-1	-5
CC(Sc1ccccc1)C(=O)Nc1cccc(N(C)S(C)(=O)=O)c1 (stereo not given)	-5	-1	-1	22	-8	17*	-1	-5
COc1ccc(-c2n[nH]c(C)c2-c2ccc(Cl)cc2)c(O)c1OC	9	-9	-3	-55	-37	22*	0	7
Cn1c(N)c(C(=O)CSc2nnc(-c3cccs3)n2C2CC2)c(=O)[nH]c1=O	-4	6	-2	19	2	-11	nt	nt
O=C(N/N=C/c1ccc(Br)s1)c1ccco1	1	4	-1	-3	-6	-3	nt	nt
CCCCC(=O)Nc1ccc(C(=O)NNC(=O)c2ccco2)cc1	-1	7	0	5	3	4	nt	nt
CCOC(=O)N1CCN(CC(O)COc2ccc(C)c(C)c2)CC1 (stereo not given)	2	-11	3	-8	9	-5	nt	nt
CCc1cc(=O)oc2c(C)c(O)c(CN3CCCCC3)cc12	0	0	0	-1	-2	22*	-1	-2
CCOC1Cc2ccccc2N(C(N)=O)c2ccccc21 (stereo not given)	1	-9	1	-6	1	-1	nt	nt
CCc1cc2c(SCc3ccc(C(=O)OC)o3)ncnc2s1	0	15	-6	3	-6	15*	0	-2
